Source: PubChem BioAssay (National Center for Advancing Translational Sciences (NCATS))
PTHR1 ag: activates the human parathyroid hormone receptor PTHR1; HEK293 GP2 PTHR1 cells, GloSensor cAMP luminescence, 1 h; Potency, µM (titrated, usually from 115 µM), without a hit: top-dose activation, actives largely listed as activators; actives 0.075% (n = 410,000); AID 743266; further: potency means the concentration at half of the fitted maximal effect; nearly all actives have a fitted effect of over 55% in size
Target sequence (Q03431 whole entry, looked up): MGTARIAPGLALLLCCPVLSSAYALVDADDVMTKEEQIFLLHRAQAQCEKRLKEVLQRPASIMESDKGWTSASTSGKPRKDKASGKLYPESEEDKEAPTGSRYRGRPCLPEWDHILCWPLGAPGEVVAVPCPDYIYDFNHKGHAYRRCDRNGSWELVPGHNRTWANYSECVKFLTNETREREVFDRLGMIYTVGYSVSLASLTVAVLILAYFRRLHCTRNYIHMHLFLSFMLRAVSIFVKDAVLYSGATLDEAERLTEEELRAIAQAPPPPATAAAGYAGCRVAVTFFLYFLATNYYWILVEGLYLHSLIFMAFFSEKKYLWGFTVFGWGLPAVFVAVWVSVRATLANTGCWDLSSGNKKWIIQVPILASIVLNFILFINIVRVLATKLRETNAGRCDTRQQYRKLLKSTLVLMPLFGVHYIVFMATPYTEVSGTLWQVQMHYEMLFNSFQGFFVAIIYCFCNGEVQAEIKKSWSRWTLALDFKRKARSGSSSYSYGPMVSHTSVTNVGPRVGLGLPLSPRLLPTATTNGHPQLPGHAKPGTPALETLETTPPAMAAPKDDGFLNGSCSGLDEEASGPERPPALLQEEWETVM
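HEK-293-derived GP2 cells expressing PTHR1 and a GloSensor cAMP reporter, 3,000/well, plated overnight, given luciferin plus IBMX (each 0.5 mM as added) for 1 h at 37 °C, then compound for 1 h at 37 °C. Luminescence was read after 15 min at room temperature.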
BRCA1 expr up: increases BRCA1 expression. actives 1.1% (n = 380,000). MCF7-BRCA1-FFLuc reporter, luminescence, 48 h; response scale: scaled: vehicle 0%, 10 µM genistein 100%. Potency, µM (titrated, usually from 46.1 µM), without a hit: at the highest dose activation, actives largely listed as activators; further: potency means the concentration at half of the fitted maximal effect; nearly all actives have a fitted effect of over 80% in size
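Cells: MCF7-BRCA1-FFLuc, 2000/well. Exposure: 48 h, 37 °C, 5% CO2. Read: luminescence, 15 min post-substrate. Controls: genistein 10 microM (maximal activation), DMSO (neutral).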
Mito fusion yeast: blocks mitochondrial division or promotes mitochondrial fusion; S. cerevisiae fusion-defective mutant growth rescue, CellTiterGlo 48 h; Potency, µM (doses to about 46.1 µM), without a hit: at the highest dose growth rescue (activation), most hits filed as activators; actives 0.23% (n = 320,000); further: potency means the concentration at half of the fitted maximal effect; % of control where 0% means no effect; nearly all actives have a fitted effect of over 45% in size
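Read-out: ATP-based luminescence (CellTiterGlo, 10 min ambient) reporting growth of fusion-defective ts yeast after 48 hours at 37C on glycerol/ethanol YPEG medium in the presence of compound.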
Chronic BCR inh: chronic active BCR signaling inhibition; ABC-DLBCL IkBa-CBG/CBR reporter, luminescence ratio, 4 h; actives 0.05% (n = 340,000); AID 493014; Potency, µM (top dose mostly 46.1 µM), without a hit: at the top dose activity change, negative = inhibition, actives largely listed as inhibitors; active means well fitted inhibition curve with a large enough effect in the signal ratio, with a control signal flat, not every such curve was filed as active; inconclusive means small, poorly fitted or top-dose-only effect, or effect the other way, or a change in a side signal; the % refers to the signal ratio;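 further: potency means the concentration at half of the fitted maximal effect; plate controls were basal doxycycline-induced cells for no effect and cells given 10 µM MG132 for full effect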
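Concentration-response series (up to 46 uM) were applied to TMD8 dual-reporter cells for 4 h at 37C with doxycycline. Green/red ratio, after filter-overlap correction, defined %Activity; red signal alone was normalised to basal cells and zero luminescence.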
IL-2 act: IL-2 activation; activation, % (series mostly up to about 46 µM); IL-2 activation reporter assay, cell-based qHTS; stimulated with anti-CD3/CD4/CD28 beads; in transgenic mouse T cells; actives 0.065% (n = 360,000); in the data active means activation above about 50%; inconclusive means mostly about 30% to 49%; further: 0% is about no effect
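Unstimulated transgenic mouse T cells preincubated 60 min with compound, then stimulated with anti-CD3/anti-CD4-coated beads plus anti-CD28 for 18 h at 37 degrees C. IL-2 response read as EGFP and DsRed fluorescence by plate cytometry.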
TCR act: activates T cell receptor signaling; 330,000 tested, under 10 active; Potency, µM (top dose mostly 9.22 µM), for the others: at the highest dose activation of IL-2 secretion, actives largely listed as activators; AID 504894; primary human leukocytes, anti-CD3, IL-2 HTRF, 48 h; further: % of control where 0% means no effect
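TCR engagement came from a-CD3 beads alone, with compounds added to primary human leukocytes for 48 hr. Secreted IL-2 bridged europium cryptate- and d2-labelled anti-IL-2 antibodies, giving FRET emission at 665nm after 320nm excitation.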
Starred values were filed as active, the others as inactive; i = inactive; ? = inconclusive; nt = no result given; ! = a repeat was not active; [ ] = another dose, or the depositor's remark. Only some compounds are listed: those with a hit (about 1.3% of all), similar ones and a draw of the others. Unless noted, the call rests on the fitted dose curve; in most records, active means well fitted curve in the direction sought with a large enough effect; inconclusive means small, poorly fitted or top-dose-only effect, or another doubt; inactive means no such curve, though single readings can be large; an effect the other way counts as inactive or inconclusive.

SMILES | PTHR1 ag | BRCA1 expr up | Mito fusion yeast | Chronic BCR inh | IL-2 act | TCR act
O=C(CC(SCc1ccco1)c1ccc(O)cc1)c1cccs1 (stereo not drawn) | -36%[57.5 µM] | ? | -1% | ? | 0 | 8%
Cn1c2cc([N+](=O)[O-])sc2c2cnn(Cc3ccccc3F)c(=O)c21 | nt | nt | 1% | 7% | nt | nt
O=C(O)c1ccc(C=NN2CCCCCC2)cc1 | i | 104% | nt | nt | -4 | -2%
CCCCc1ccc(NC(=O)C2CCCO2)cc1 (stereo not drawn) | -16%[57.5 µM] | 1.4µM* | 1% | ? | 0 | 4%
CCc1nnc(NC(=O)C2COc3ccccc3O2)s1 (stereo not drawn) | -17% | 11µM* | 1% | ? | -2 | -2%
CN(C(=O)c1cc2c(=O)n3ccccc3nc2n1C)C1CCCCC1 | -7% | 1.4µM* | 4% | ? | -3 | -5%
O=C(Nc1ccc(C(=O)O)cc1)/C(=C\c1ccc2c(c1)OCO2)NC(=O)c1ccc(Br)o1 | i | -6% | -2% | -11% | 1 | -1%
CC[C@]12c3[nH]c4ccccc4c3CCN1C(=O)C(CC(=O)NCCCOC)C[C@@H]2C(=O)N1CCN(C(=O)c2ccco2)CC1 (stereo partly drawn) | i | -6% | nt | -2% | 2 | 0%
CCOc1cccc(-c2nc3c(s2)CCc2onc(-c4cccc([N+](=O)[O-])c4)c2-3)c1 | -23% | 0% | -4% | 5% | 0 | -10%
Cn1cccc1/C=C1\SC(=O)N(c2ccc(O)cc2)C1=O | -9% | 10µM* | -3% | ? | 51* | -1%[46.1 µM]
Cc1ccc(Cc2cn3cc(-c4ccc(F)cc4)nc3s2)cc1 | -29% | 2.2µM* | nt | nt | nt | nt
Cc1cc(C)c2oc(C(=O)Nc3ccc(S(=O)(=O)N4CCCC(C)C4)cc3)cc(=O)c2c1 (stereo not drawn) | -5% | 1% | 0% | 7% | -4 | -2%[46.1 µM]
O=C1C2C3c4ccccc4C(c4ccccc43)C2C(=O)N1c1nc(-c2ccccc2)cs1 (stereo not drawn) | i | 0% | 8% | -4% | 2 | 0%
O=C(NCc1ccc(F)cc1)Nc1ccccc1 | i | 10µM* | 1% | 1% | -2 | -4%
COc1ccc(C2CC(c3cccs3)=NN2c2ccc(C=O)cc2)cc1 (stereo not drawn) | -19% | -33% | 22µM* | ? | 4 | -2%[46.1 µM]
Cc1ccc(NC(=O)c2nnn(-c3ccc4c(c3)OCCO4)c2N)cc1 | -57% | 5.6µM* | 4% | ? | 1 | -5%
O=C(/C=C/c1ccco1)NCCc1ccccc1 | -18% | 6.3µM* | 9% | ? | 1 | -2%
COC1CCN(C(=O)c2cc(COc3cc(C)ccc3C)on2)CC1 | -8% | 64% | nt | nt | -2 | nt
COc1ccc(-n2nc(C(=O)NCC(=O)N3CCCCC3)c3ccccc3c2=O)c(OC)c1 | i | 13µM* | 2% | 1% | 0 | 1%
CC(=O)N1N=C(c2ccc(C)cc2)CC1c1ccco1 (stereo not drawn) | -9% | 13µM* | 8% | ? | 1 | -5%
Cc1ccc(Nc2nc(CSc3nnc(-c4ccccc4C)n3C)cs2)cc1 | -21% | 45% | 20% | ? | 0 | 3%[46.1 µM]
Cc1nc(=O)c(-c2ccccc2)c(C)n1-c1cccc(/C=C/C(=O)O)c1 | i | -14% | -5% | -2% | 1 | -10%
Cc1cc(/C=C2\SC(=S)NC2=O)c(C)n1C1CC1 | -12%[57.5 µM] | 13µM* | -2% | 19% | -2 | -2%
COc1ccccc1-c1nn2c(-c3ccco3)nnc2s1 | i | 7.9µM* | 3% | ? | -1 | -3%
CC1CCCCN1C(=O)CSc1nnc(-c2ccco2)o1 (stereo not drawn) | 6% | 3.2µM* | 4% | 3% | -1 | -2%
SMILES | PTHR1 ag | BRCA1 expr up | Mito fusion yeast | Chronic BCR inh | IL-2 act | TCR act
Cc1ccc(C)c(S(=O)(=O)N2CCN(C(=O)C3CCN(c4ncnc5sc(C)c(C)c45)CC3)CC2)c1 | -26% | -83% | ? | ? | -1 | 1%
O=C1C(=O)N(CC2CCCO2)C(c2ccco2)/C1=C(/O)c1ccc(F)cc1 (stereo not drawn) | i | -11% | 1% | ? | 3 | -1%
CC1(C)CC(=O)c2sc(NC(=O)c3ccccc3)nc2C1 | nt | nt | 14% | ? | nt | nt
COc1cc(CNC(=O)CCCCCCC(C)C)ccc1O | -9% | -1% | 18µM*! | -7% | 0 | -4%
COc1cc(Cl)ccc1OCc1cc(C(=O)N2C[C@@H]3CCC[C@H]2C3)no1 | i | ? | 0% | 3% | 0 | -4%
Cn1c(=S)c2[nH]c(SCCN3CCCC3)nc2n(C)c1=O | 13% | -7% | -25% | 11µM* | 0 | 12%
CCCn1c(C)cc(C(=O)CN2C(=O)NC3(CCCCCC3)C2=O)c1C | -20% | 75% | nt | nt | 0 | nt
O=C(N/N=C/c1cccs1)c1[nH]ncc1Br | -22% | 3.2µM* | -1% | ? | -3 | 6%
O=C(O)CC(C(=O)O)c1ccc(OCCCCOc2ccc(C(CC(=O)O)C(=O)O)cc2)cc1 (stereo not drawn) | -22% | -2% | -1% | -1% | 1 | -3%
O=C(CSc1nnc(-c2ccccc2F)o1)N1CCCC1 | i | ? | 1% | 0% | -4 | 4%
O=C(NCC(=O)N1CCCCC1)c1sc2ccccc2c1Cl | -22% | 4.5µM* | 2% | ? | 1 | -8%
CC(=O)n1nc(-c2ccco2)nc1SCc1ccccc1 | -26% | 11µM* | 3% | -14% | -1 | -4%[46.1 µM]
O=C(Nc1cccnc1)c1cc2c(ccc3ccccc32)o1 | -28%[57.5 µM] | 13µM* | -7% | nt | -2 | 5%
CCCCCOc1ccc(NS(C)(=O)=O)cc1 | -8% | 11µM* | -2% | ? | -2 | -1%
CC(C)(C)c1nnc(SCC(=O)Nc2ccc(N3CCCCC3)cc2)n1N | -10% | 4µM* | 2% | -2% | -1 | 0%
COc1ccc(NC(=O)c2coc(=O)c3ccccc23)cc1OC | -24% | nt | nt | nt | nt | nt
O=C(NC1CC1)c1c(O)c2ccccc2[nH]c1=O | -12% | 28% | -12% | 6% | 1 | 0%
CCc1ccc2c(c1)c(=O)c(C(=O)c1ccccc1)cn2CC(=O)Nc1ccc(C)c(Cl)c1 | -33% | 1% | nt | nt | nt | nt
COc1ccccc1NC(=O)c1ccc2snnc2c1 | -25% | 34% | 2% | -1% | -3 | 0%
O=C(Nc1sc2c(c1C(=O)O)CCCC2)c1cccc(Cl)c1 | -69% | 11µM* | 33% | ? | -2 | 9%
CCOc1ccc(C(=O)Nc2ccc3oc(-c4ccc5ccccc5c4)nc3c2)cc1 | 0% | nt | nt | nt | nt | nt
Cc1ccc(N2CC(NC(=O)c3cccc(Cl)c3)CC2=O)cc1C (stereo not drawn) | -24% | nt | nt | -25% | nt | nt
Cc1cccc(CN2C(=O)N/C(=C/c3ccc(C)s3)C2=O)c1 | i | -47% | 2% | ? | 14 | -2%
